# Target: ZNF653
# Experiment: pooled miR-30 sensor sort-seq; sequence = guide strand
# Conditions: shRNA
# Further: reference of the scale not given here.
row,Sequence,sensor-assay potency score (higher = more potent)
1,TTGACGTGGTTCTGGAAGCTGC,-0.877
2,TTCCTCTTGAAGGACTTGCCGC,-0.882
3,ATAAATAGAACTTCTTGCCACA,-0.586
4,ATGATGGCTGACATGTCGCTGC,-0.928
5,TGACATGTCGCTGCCGTCCAGC,-1.21
6,TGAAGTTGTACTGCACCTCCGC,-0.192
7,TTGGATAAATAGAACTTCTTGC,-0.368
8,TTCTTCCTCTTGAAGGACTTGC,-0.65
9,TAGCAAGCACAGGTCCTCCTTC,-0.219

# Target: ZNF654
# Experiment: as above
# Conditions: shRNA
row,Sequence,sensor-assay potency score (higher = more potent)
1,TGAGTCTGTCTGAACATCCCAA,-0.147
2,TTGATTTGCTAGTAGAAACTGG,0.3
3,TAAATATCCGGACACAACCAAG,-1.3
4,TTCTTGTGGTACAACACTGGGC,-0.302
5,TTCTGAACTAAACTGTCTGTTT,0.135
6,TATCTTGATCAGAACAGGCATC,-0.711
7,TTGTCGCACATTTAAATCGGTT,-1.07
8,TTGAGCTGCAGCAATTTGCTGC,0.117
9,TTTGCTAGTAGAAACTGGCAGA,-0.0895
10,TAAAGTTTCCTTCTTGATCTGT,0.508
11,TAGGATTTGAGTCTGTCTGAAC,-1.01
12,TTACACATGCAAAACTGCCTTT,0.225

# Target: ZNF674
# Experiment: as above
# Conditions: shRNA
row,Sequence,sensor-assay potency score (higher = more potent)
1,TTTTACAGAAACAAAGTCTGTG,0.624
2,TTCTACATATTTTACATTCTTG,-0.737
3,TTTACAGAAACAAAGTCTGTGT,-0.0841
4,TTTTACATTCTTGACCACTTTC,-0.602
5,TTGACCACTTTCATCCTTCAGT,0.00879
6,TTCTTGACCACTTTCATCCTTC,0.42
7,TTGGACATTTGTCACATACAAA,-1.79
8,TACATTCTTGACCACTTTCATC,-1.6
9,TACAGAAACAAAGTCTGTGTTG,-0.525
10,TATCTGCTCGTCAACTTCCCAG,-1.05
11,TTGATGAGAGTTGACTTCCTAC,-0.0843
12,TTTACTACACTCATAAATGTTC,-0.591

# Target: ZNF708
# Experiment: as above
# Conditions: shRNA
row,Sequence,sensor-assay potency score (higher = more potent)
1,TTTTCTAGTAAGAATTATCTTA,-0.389
2,TATCTTATGATTCGTAAGGTTT,-1.04
3,TTATCTTATGTCTCTTTGCATT,-1.42
4,TTTGTCACACTGAACTATTTTG,-1.74
5,TTATCTTATGATTCGTAAGGTT,-0.564
6,ATGTCTTATCTTATGTCTCTTT,-1.05
7,TTCTCTAACATGACATTCCTAT,-0.111

# — the OligoGym collection
